# This is a sample that favours compounds with a hit; in the whole collection about 2.4% have one here.
# D2 ag-1: agonists of human D2 dopamine receptor (beta-arrestin). P14416. DiscoveRx PathHunter D2 beta-arrestin, luminescence, 90 min; 100% = 57 uM dopamine signal. activation, % (test concentration not listed). 0.084% of 360,000 active. AID 624465; in the data active = activation above about 40%
# Target sequence (P14416 whole entry, looked up): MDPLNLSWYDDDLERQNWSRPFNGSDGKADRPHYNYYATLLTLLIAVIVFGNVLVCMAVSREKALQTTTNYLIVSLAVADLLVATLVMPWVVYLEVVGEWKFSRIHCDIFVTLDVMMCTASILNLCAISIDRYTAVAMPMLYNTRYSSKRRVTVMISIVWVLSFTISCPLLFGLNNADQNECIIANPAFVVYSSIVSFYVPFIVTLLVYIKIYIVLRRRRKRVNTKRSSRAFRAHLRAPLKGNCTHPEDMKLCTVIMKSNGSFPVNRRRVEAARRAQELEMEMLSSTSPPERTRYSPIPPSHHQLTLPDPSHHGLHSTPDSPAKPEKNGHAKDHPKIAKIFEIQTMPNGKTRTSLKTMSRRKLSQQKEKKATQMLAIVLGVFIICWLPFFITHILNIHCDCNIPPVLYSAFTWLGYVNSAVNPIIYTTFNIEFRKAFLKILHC
#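 DiscoveRx PathHunter D2 beta-arrestin cells (2,100/well) attached overnight, then compound-stimulated 90 min at 37 C in HBSS/10 mM HEPES/0.1% Tween-20 buffer; beta-galactosidase complementation read by luminescence after 1 h at ambient temperature. Dopamine 57 uM final (EC100) as control.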
# D2 PAM-1: positive allosteric modulators of human D2 dopamine receptor; P14416; HEK293 T-REx D2, calcium flux, EC20 dopamine potentiation; potentiation, % at 10 µM; 0.34% of 340,000 active;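 active = potentiation over 3 SD above the plate norm, cut at about 30% in these data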; also: 0% is about no effect
#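 Potentiation of an EC20 dopamine calcium response measured kinetically over 180 s, after a preceding 180 s compound-only read flagging agonists. Cells: inducible Hek293 Trex D2 line, 4000/well, cultured overnight at 30 C before dye loading.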
# D2 antagonist: D2 dopamine receptor (human) antagonism; P14416; HEK293 TREx D2 cells, calcium flux, dopamine EC80; inhibition, % at 10 µM; 2% of 340,000 active; in the data active = inhibition above about 30%; inactive = below that, where a call was filed; also: 0% is about no effect
#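 Overnight-induced (tetracycline, 30 C) HEK293 T-REx cells carrying force-coupled D2 receive a no-wash calcium dye, then compound, then EC80 dopamine at 180 s; signals are read kinetically throughout.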
# D2 PAM-2: positive allosteric modulators of human D2 dopamine receptor | DiscoveRx D2 beta-arrestin cells, luminescence, 90 min; 100% = 57 uM dopamine signal | potentiation, % (test concentration not listed) | 0.23% of 360,000 active | AID 624464; in the data active = potentiation above about 50%
#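 D2 cells co-treated with compound plus 50 nM dopamine (EC20) for 90 min at 37 deg C to detect potentiation. Beta-arrestin recruitment was read as enzyme-fragment luminescence after 1 h at ambient temperature. Full response was set by 57 uM dopamine.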
# D2 ag-2: activates the human D2 dopamine receptor | P14416 | AID 485358 | activation, % at 2 µM | HEK293 T-REx D2 cells, calcium flux agonist mode | 0.53% of 340,000 active;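 active = activation over 3 SD above normal in the single-dose calcium agonist read, cut at about 30% in these data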; also: 0% is about no effect
#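 Agonism is scored from calcium flux in a force-coupled, inducible HEK293 cell line expressing D2, read kinetically for 180 s after compound addition against dopamine controls.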
# Starred values were filed as active, the others as inactive; ? = inconclusive; nt = not tested or not shown; ! = not confirmed by another sample.
SMILES,D2 ag-1,D2 PAM-1,D2 antagonist,D2 PAM-2,D2 ag-2
Cc1sc2ncnc(SCC(=O)NC3CCCC3)c2c1C,-2.5,nt,31.8*,-0.8,-3.3
Cc1ccc2oc(=O)n(CCNC(=O)Nc3ccccc3Cl)c2c1,nt,-1.8,nt,nt,-0.6
Cc1cc(NC(=O)c2cccc(Oc3ccccc3)c2)n[nH]1,-2.4,73.8*,-12.0,-5.3,3.7
COc1ccc(Br)cc1CN1CCN(Cc2c[nH]c3ccccc23)CC1,-2.8,-21.8,86.8*,-15.1,1.6
COc1ccc(Cl)cc1NC(=O)CSc1nc(N2CCOCC2)nc(N2CCOCC2)n1,1.3,5.7,17.0,-4.6,-0.2
Cc1c(-c2ccccc2)c(=O)oc2c(CN3CCCC3)c(O)ccc12,nt,-8.1,nt,nt,-0.9
[O-][N+]1=c2ccc(Nc3ccccc3)cc2=NC12CCCCC2,-4.2,-14.2,32.5*,-21.4,-0.9
CCOc1ccc(-c2c(C)nn3c(C)c(C(=O)NCc4ccc(Cl)cc4)cnc23)cc1OCC,nt,3.8,nt,nt,nt
Cc1nnc(C)n1/N=C/c1ccc(O)cc1,0.1,2.0,-3.9,-5.9,0.0
CCOC(=O)C1=CNS(=O)(=O)NC1c1ccc(C(=O)OC)cc1 (stereo not drawn),-0.3,nt,nt,-2.6,nt
CCc1c(C(=O)N/N=C/c2cn[nH]c2-c2ccc(F)cc2)csc1C,0.1,-26.8,71.1*,10.5,3.5
CCOc1cc(-c2cc(-c3ccc(N)cc3)nc(N)c2C#N)ccc1O,7.6,3.1,5.5,-11.2,-1.8
Cn1c(NCC(O)c2ccccc2)nc2c1c(=O)n(Cc1ccc(Cl)c(Cl)c1)c(=O)n2C (stereo not drawn),2.1,nt,nt,54.1*,nt
O=C(CSc1nc2c(sc3ccccc32)c(=O)n1CCCN1CCCC1)NCC1CCCO1 (stereo not drawn),-0.2,41.0*,11.8,-36.2,0.9
Cc1ccccc1OCCC(=O)N1CCN(S(=O)(=O)c2ccc(Br)cc2)CC1,-3.1,4.1,54.7*,-23.6,-0.7
O=C(COC(=O)/C=C/c1cccc(F)c1)Nc1ccccc1,0.9,4.5,2.1,-4.7,0.5
Cc1sc(NC(=O)c2cccs2)c(C(=O)OC(C)C)c1C,-6.0,-4.8,31.3*,-2.0,0.8
CC/C(=N\NC(N)=O)c1ccc(OC)c(OC)c1,-6.3,4.5,38.5*,-14.2,-0.6
Cc1ccc(NC(=O)CN2C(=O)CSc3ccc(S(=O)(=O)N(C)C)cc32)cc1C,nt,5.9,nt,nt,0.5
Cc1oc(-c2cccc(F)c2)nc1CN1CCCCC1CCn1cccn1 (stereo not drawn),-3.4,-21.4,45.2*,-7.0,1.3
O=C(COc1ccc(S(=O)(=O)N2CCCC2)cc1Cl)NCc1cccnc1,0.8,10.1,-2.9,-3.4,0.5
O=C(Oc1ccc(-c2nnco2)cc1)N1CCCCC1,-2.1,34.5*,15.7,-9.2,0.9
CCOc1cc(CNCCc2ccc(S(N)(=O)=O)cc2)ccc1OCc1ccccc1,-3.1,41.4*,4.0,-9.7,-0.1
COc1ccc(-c2cc(C(=O)Nc3ccc4c(c3)OCO4)no2)cc1,-7.4,31.5*!,14.0,-12.4,0.0
COc1ccc(-c2cc(C(F)(F)F)n3ncc(C(=O)N4CCc5ccccc5C4)c3n2)cc1,-1.2,1.6,-8.2,-5.0,1.3
SMILES,D2 ag-1,D2 PAM-1,D2 antagonist,D2 PAM-2,D2 ag-2
COc1cc(C(=O)O/N=C2/C=C(C)C(=O)C=C2C)cc(OC)c1OC,?,0.8,1.9,1.6,1.4
O=C(COc1ccc(Cl)cc1)OCc1cc(=O)n2nc(-c3cccs3)sc2n1,nt,nt,nt,nt,0.5
CCn1c(CN2CCCCC2)nc2cc(NC(=O)COc3ccccc3C(C)(C)C)ccc21,nt,-21.5,nt,nt,-1.8
CCOc1ccc(OCC)c(NC(=O)c2cc(-c3cccs3)nc3ccccc23)c1,nt,12.6,nt,nt,-0.4
Cc1cc(C(=O)O)ccc1N/C=C1\CCCC(C)C1=O (stereo not drawn),-2.8,-3.6,-0.4,-25.4,1.3
NC(CC(=O)NC(c1ccccc1)(c1ccccc1)c1ccccc1)C(=O)O (stereo not drawn),-4.6,36.6*,-2.9,-5.3,0.8
O=C(CS(=O)c1ccc(C(F)(F)F)cc1[N+](=O)[O-])Oc1ccccc1 (stereo not drawn),4.6,32.9*,-10.3,21.3,0.8

# Source: PubChem
